p53 reactivator – mutant p53 re-activation in reporter cells; AID 504706; Potency, µM (highest dose often 92.2 µM), for the others: top-dose activity change, positive = activation, hits mostly activators; 320,000 compounds, 0.063% hits; H1299 p53-A138V BP100-luciferase reporter, luminescence, 24 h; note: % of control where 0% means no effect; nearly all actives have a fitted effect of over 45% in size
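H1299 (p53-null), stable ts p53-A138V + BP100-Luc; 1000 cells/well, Opti-MEM/10% FBS; cpd 4 pt, 1:5; 24 h, 37 deg C, 5% CO2; detection reagent 10 min RT; luminescence.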
SMN2 splice up – SMN2 splice variant enhancement | AID 1458 | HEK293 SMN2-luciferase splicing reporter, luminescence, 30-36 h | Potency, µM (series often up to 46.1 µM), inactives show at the highest dose activity change, positive = activation, most hits filed as activators | 210,000 compounds, 2.8% hits; note: % of control where 0% means no effect; nearly all actives have a fitted effect of over 55% in size
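HEK293 cells carry an SMN2 […]–luciferase reporter in which exon 7 inclusion puts luciferase in frame. Cells were plated 10-12 h before compound addition, then incubated 30-36 h at 37C. ONE-Glo luminescence was read; sodium butyrate at 4.5 mM final served as control.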
ELG1 genotoxic – induces genotoxicity in HEK293T cells with luciferase-tagged ELG1 | Potency, µM (highest dose often 46 µM), for the others: at the highest dose activity change, positive = activation, hits mostly activators | 330,000 compounds, 1.3% hits | HEK293T ELG1-luciferase reporter, luminescence, 16 h; note: % of control where 0% means no effect; nearly all actives have a fitted effect of over 60% in size
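Reporter readout depends on ELG1 protein level, which increases with genetic stress. After 16 hr compound exposure at 37 °C, luciferase activity was quantified using ONE-Glo.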
FLuc counter – firefly luciferase modulation, counter-screen for miR-21 project; AID 588342; 360,000 compounds, 6.9% hits; P08659; purified FLuc, Km substrates, luminescence inhibition; Potency, µM (top dose mostly 57.5 µM), for inactives: at the highest dose activity change, negative = inhibition, usual class: inhibitors;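 note: plate controls were vehicle for no effect and reference inhibitor for full effect; nearly all actives have a fitted effect of over 55% in size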
Target sequence (P08659 whole entry, looked up): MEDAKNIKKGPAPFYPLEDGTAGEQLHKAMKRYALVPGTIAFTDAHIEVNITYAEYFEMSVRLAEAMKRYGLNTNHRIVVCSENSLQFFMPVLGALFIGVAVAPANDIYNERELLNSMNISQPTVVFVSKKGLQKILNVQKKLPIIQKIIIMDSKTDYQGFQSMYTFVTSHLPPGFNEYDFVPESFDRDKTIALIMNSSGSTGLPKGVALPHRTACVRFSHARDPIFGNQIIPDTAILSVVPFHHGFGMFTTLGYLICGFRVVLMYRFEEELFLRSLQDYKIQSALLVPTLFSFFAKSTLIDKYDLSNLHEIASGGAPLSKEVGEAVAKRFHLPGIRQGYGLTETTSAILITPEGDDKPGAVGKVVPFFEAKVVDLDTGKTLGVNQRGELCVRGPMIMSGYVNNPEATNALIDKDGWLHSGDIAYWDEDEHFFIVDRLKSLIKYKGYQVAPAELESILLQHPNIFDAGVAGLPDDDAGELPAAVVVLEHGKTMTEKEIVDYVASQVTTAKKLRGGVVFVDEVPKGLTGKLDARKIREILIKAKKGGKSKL
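Purified P. pyralis luciferase, 10 nM final, with Km-level 10 uM D-luciferin and 10 uM ATP in 50 mM Tris acetate pH 7.5, 10 mM Mg acetate, 0.01% Tween-20, 0.05% BSA; 6-point qHTS titration about 60 µM downward; luminescence read.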
Rab9 prom act – activators of Rab9 promoter | Huh7 Rab9 promoter-luciferase reporter, luminescence, 24 h | Potency, µM (series often up to 9.22 µM), inactives show top-dose activation, negative = inhibition, hits mostly activators | 320,000 compounds, 2.8% hits; note: % of control where 0% means no effect; nearly all actives have a fitted effect of over 60% in size
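Using Huh7 cells stably transfected with Rab9 promoter–luciferase, compounds were incubated 24 h at 37 °C, 5% CO2; luciferase luminescence was read 10 min after reagent addition.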
NPC1 promoter act – activates the NPC1 promoter; Potency, µM (top dose mostly 9.22 µM), without a hit: at the highest dose activation, actives largely listed as activators; AID 485313; Huh7 NPC1 promoter luciferase reporter, 24 h; 320,000 compounds, 2.4% hits; note: % of control where 0% means no effect; nearly all actives have a fitted effect of over 60% in size
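Cells: Huh7 expressing luciferase under the NPC1 promoter, 1500/well. Seeded 2 h, compound added, incubated 24 h at 37 °C. Luciferase reagent, 10 min ambient, then luminescence.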
* marks the source's active call; other numbers are inactive results; ? = inconclusive; . = no result given; [ ] = another dose, or the depositor's remark. Compounds with a hit are over-represented: about 7.4% of the library has one in this group of screens. Calls come from the whole dose curve; as a rule, active = well fitted curve in the direction sought with a large enough effect; inconclusive = small, poorly fitted or top-dose-only effect, or another doubt; inactive = no such curve, though single readings can be large; an effect the other way counts as inactive or inconclusive. Potency is the fitted concentration of half-maximal effect.

SMILES | p53 reactivator | SMN2 splice up | ELG1 genotoxic | FLuc counter | Rab9 prom act | NPC1 promoter act
CCN(CC)C(=O)CSC(Nc1ccc(F)cc1)=C(C#N)C#N | 4% | . | 0% | 4% | -4% | -3%
COc1ccc(S(=O)(=O)Nc2cccc(-c3ccc(N4CCCCCC4)nn3)c2)c(OC)c1 | 2% | . | ? | 8.5µM* | ? | ?
Cc1oc(-c2ccc3c(c2)OCCO3)cc1C(=O)O | -37% | -36% | -12% | 2.4µM* | -39% | -34%
NC(=O)c1c(NC(=O)C2CCCO2)sc2c1CCC2 (stereo not given) | 2% | 0% | -2% | -2% | 3% | 4%
CC(=O)Nc1ccc2nc(SCC(=O)Nc3ccc(N4CCOCC4)c(Cl)c3)sc2c1 | 7% | ? | 0% | 8.5µM* | ? | ?
CCCc1ccc(OCc2nc(-c3ccc(NC(=O)c4cccs4)cc3)no2)cc1 | ? | ? | ? | 13µM* | ? | 22%
COc1cc(/C=C(\C#N)c2ccccn2)cc(OC)c1O | 0% | . | 0% | -4% | -1% | -7%
CCOC(=O)C1=C(CN(C)Cc2ccccc2)NC(=O)NC1c1ccc(OC(C)C)cc1 (stereo not given) | . | -32% | . | -13% | . | .
Cc1nc2cc(C(=O)OCC(=O)Nc3ccc(C#N)cc3)ccc2n1-c1ccccc1 | 2% | 25% | 1% | -12% | -2% | -5%
CCOC(=O)CNc1c(-c2ccc(Cl)cc2)nc2cnccn12 | -4% | 4% | 0% | -14% | 1% | -1%
COc1cc(/C=N\NC(=O)c2sc(N)nc2C)cc(OC)c1OC | -2% | 10% | 7% | 15µM* | 12% | 0%
Clc1cncc(Cl)c1N/N=C/c1ccccc1 | 1% | . | 6% | 21µM* | -1% | 28%
Cc1ccc(-c2nnc(Nc3ccc(Cl)c(Cl)c3)c3ccccc23)cc1S(=O)(=O)N(C)C | . | -3% | . | -2% | . | .
O=C(Nc1ccccn1)c1cccc(S(=O)(=O)N2CCOCC2)c1 | -4% | -2% | -4% | 6% | -4% | 0%
O=c1c2ccccc2ncn1-c1ccc2c(c1)OCCO2 | 10% | 2% | ? | ? | 2.8µM* | ?
C/C(=N/NC(=O)c1ccc(C)s1)c1cccc(NC(=O)c2ccoc2C)c1 | -16% | . | -19% | 17µM* | 27% | 2%
COc1ccc2nc(NC(=O)CSc3nnc(N)s3)sc2c1 | ? | 10µM* | 16% | ? | 2µM* | ?
CCOc1ccc(/C=C/C(=O)c2c(O)cc(C)oc2=O)cc1 | . | . | 16% | 6.7µM* | ? | ?
Cc1nc(-c2cccc(F)c2)sc1CCNC(=O)c1ccc(F)c(F)c1 | . | . | . | -15% | . | .
O=C(NCc1cccnc1)c1ccc(Cl)cc1[N+](=O)[O-] | 9% | ? | 3% | 3% | -8% | -2%
Cc1ccnc(NC(=O)Nc2ccc3c(c2)N(C)C(=O)CS3)c1 | ? | 11µM* | ? | 3µM* | 2.8µM* | 3.5µM*
CCOc1ccccc1OCCC(=O)OCC(=O)Nc1c(C)nn(-c2ccccc2)c1C | 1% | . | 0% | 0% | -45% | -2%
Cc1ccc(-n2c(C)cc(/C=C3\NC(=O)NC3=O)c2C)c(C)c1 | 10% | -9% | 8% | 8.5µM* | 2% | 1%
O=C(c1cn(Cc2ccccc2)nc1-c1ccc(Cl)cc1)N1CCN(c2ccccn2)CC1 | -10% | . | -9% | 2% | -2% | 3%
COc1ccccc1CNC(=O)CCCCn1c(=O)c2ccccc2n(Cc2ccccc2C)c1=O | . | 2% | . | -10% | . | .
SMILES | p53 reactivator | SMN2 splice up | ELG1 genotoxic | FLuc counter | Rab9 prom act | NPC1 promoter act
COCCCNC(=O)Cn1cc(/C=C(\C#N)C(=O)NC2CCCC2)c2ccccc21 | . | . | 3% | ? | 7% | 10%
Cc1ccc(NC(=O)c2cccc(NC(=O)N3CCSc4ncccc43)c2)cc1F | . | . | . | -2% | . | .
COC(=O)C(Cc1ccccc1)NC(=S)NC(=O)c1ccccc1 (stereo not given) | 2% | 0% | 7% | -2% | -3% | -5%
O=C(Nc1ncc([N+](=O)[O-])s1)c1cccc([N+](=O)[O-])c1 | . | . | ? | 0.67µM* | 0.1µM* | 0.089µM*
COc1cc(OC)c(NC(=O)n2ncc3cc(Cl)ccc32)cc1Cl | . | . | . | 4% | . | .
COc1ccc(NC(=O)Nc2ccccc2SC)cc1OC | 4% | . | 14% | 19µM* | ? | 22%
O=C(NC(=S)NC(CO)Cc1ccccc1)c1ccc(F)cc1 (stereo not given) | 7% | . | ? | 0% | 4µM* | 1.3µM*
O=C(Nc1nc(-c2ccccc2)cs1)c1ccc(Br)o1 | ? | -5% | 6% | 24µM* | 20% | 11%
CCOc1cc(S(=O)(=O)NCCc2c(C)[nH]c3ccc(C)cc23)ccc1Br | . | -16% | . | -3% | . | .
COc1cccc2[nH]c3c(N4CCCC(C)C4)ncnc3c12 (stereo not given) | 14% | 4% | -2% | 5.4µM* | 28% | 15%
CCc1ccc(NCc2cc3ccc(OC)cc3n(CC(=O)Nc3c(C)cc(C)cc3C)c2=O)cc1 | . | . | . | 0% | . | .
CCOC(=O)C1(Cc2cccc(OC)c2)CCCN(C(=O)CCN2CCCO2)C1 (stereo not given) | ? | . | 23µM* | 15µM* | 3.2µM* | 3.5µM*
COc1ccc(-c2cc3c(=O)n(CC(=O)Nc4cccc(Cl)c4)nc(C)n3n2)cc1 | 8% | . | 3%[9.26 µM] | 1% | -2% | -6%
O=C(CCc1nc2ccccc2[nH]1)Nc1ccc2c(c1)OCCO2 | 21% | -10% | -2% | -16% | -1% | 1%
NC(=O)c1ccccc1NC(=O)/C=C/c1cccc(Cl)c1 | ? | 11µM* | 7% | 6.7µM* | 2.2µM* | 3.2µM*
O=C(CN(c1ccc(Cl)c(C(F)(F)F)c1)S(=O)(=O)c1ccccc1)N1CCc2ccccc2C1 | . | -27% | . | -5% | . | .
COc1ccccc1OCC(=O)Nc1ncc(C)s1 | ? | . | ? | 2.4µM* | 1.8µM* | 1.6µM*
Cc1ccc(C(=O)Nc2nc3ccc(S(=O)(=O)N4CCCC4)cc3s2)cc1 | . | . | . | -5% | . | .
CCOc1ccc(/C=C2\SC(=S)N(CCC(=O)N(CCO)c3ccccc3)C2=O)cc1 | . | . | -6% | 9.5µM* | -10% | 0%
COc1ccc(Nc2ncc3c(n2)CCN(Cc2ccccc2C)C3)c(OC)c1 | . | . | . | 5% | . | .
CN(C)S(=O)(=O)N1CCc2ccc(NC(=O)C3CCCO3)cc2C1 (stereo not given) | . | . | 6% | -3% | 2% | -4%
CN(C)c1ccc(/C=N/N=C/c2ccccc2O)cc1 | ? | -44% | ? | 0.3µM* | 0.56µM* | 0.45µM*
Cc1cccc(C(=O)Nc2nnc(SCC(=O)Nc3ccc4c(c3)oc3ccccc34)s2)c1 | 11% | 28% | 13% | ? | 11% | 13%
c1c[nH]c(CN2CCOCC2)n1 | . | -20%[9.22 µM] | . | . | . | .
O=C1CCC(C(=O)N2CCCCO2)CN1CCc1ccccc1 (stereo not given) | ? | . | ? | 17µM* | ? | ?
O=C1c2cccc3cccc(c23)C(=O)N1CC1CCCO1 (stereo not given) | 0% | 10% | 4% | -6% | 9% | 13%
Nc1cccc2c1C(=O)N(CCOc1ccccc1F)C2=O | ? | . | 0.41µM* | 0.76µM* | 0.35µM* | 0.35µM*
